KB-V1 MDR tox: kills drug-selected multidrug resistant KB-V1 cells. KB-V1 MDR cells viability, CellTiter-Glo, 72 h. Potency, µM (highest dose often 46.1 µM), actives largely listed as cytotoxic. 400,000 compounds, 3.4% hits; further: potency means the concentration at half of the fitted maximal effect; on the % scale 0 is the no-effect control and ±100 the full control effect; nearly all actives have a fitted effect of over 60% in size
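Cells of the MDR subline KB-V1 are plated, dosed with compound at multiple concentrations, and incubated 72 h at 37 degrees C; CellTiter-Glo is then added and luminescence read after 10 min.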
KB-3-1 cytotox: KB-3-1 parental cell cytotoxicity | KB-3-1 viability, CellTiter-Glo ATP luminescence, 72 h | Potency, µM (titrated, usually from 46.1 µM), actives largely listed as cytotoxic | 400,000 compounds, 1.4% hits | AID 1347075; further: potency means the concentration at half of the fitted maximal effect; on the % scale 0 is the no-effect control and ±100 the full control effect; nearly all actives have a fitted effect of over 60% in size
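Parental KB-3-1 adenocarcinoma cells in phenol-red-free DMEM with 10% FBS were pin-treated with compounds at several concentrations, incubated 72 h at 37 °C, and viability read by CellTiter-Glo luminescence; concentration-effect curves were fitted after normalization.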
SW480 rereplic: induces DNA re-replication in SW480 colon adenocarcinoma cells | SW480 DNA re-replication, Hoechst DNA content imaging, 48 h | Potency, µM (highest dose often 46.1 µM), for inactives: top-dose re-replication activation, most hits filed as activators | 340,000 compounds, 1.8% hits | AID 624297; further: potency means the concentration at half of the fitted maximal effect; % of control where 0% means no effect; nearly all actives have a fitted effect of over 55% in size
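Image-based read-out: total Hoechst fluorescence of nuclei (405 nm excitation, 500-530 nm emission), with hits raising the fraction of high-intensity nuclei. SW480 colon cells incubated 48 hr with compounds at 37 C.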
MCF10A rerep: inducers of DNA re-replication in MCF 10A breast cells; AID 624296; MCF 10A DNA re-replication, Hoechst nuclear intensity, 48 h; 350,000 compounds, 2.9% hits; Potency, µM (series often up to 46.1 µM), for inactives: at the top dose activity, positive = re-replication, most hits filed as activators; further: potency means the concentration at half of the fitted maximal effect; % of control where 0% means no effect; nearly all actives have a fitted effect of over 50% in size
IL-1B inflam inh: inhibitors of inflammasome signaling (IL-1 beta secretion) | 360,000 compounds, 4.7% hits | THP-1 LPS/ATP IL-1B secretion, AlphaLISA, 16 h; active compounds read low | activity change, % at 57.5 µM; in the data active means activity change below about -50%; inconclusive means mostly about -30% to -49%; further: on the % scale 0 is the no-effect control and ±100 the full control effect
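THP-1 cells pretreated 1 hr with compounds (up to 57.5 uM final), then stimulated with LPS (250 ng/mL final) plus ATP (1.25 mM final); secreted IL-1B measured by AlphaLISA after 16 hr, decreased signal indicating inhibition.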
* hit, by the source's call; i = inactive; ? = inconclusive; . = no result shown; ! = not active in a repeat; [ ] = another dose, or the depositor's remark. Shown are actives, neighbours in structure and some others; about 9.9% of the full set was active somewhere. Unless noted, the call rests on the fitted dose curve; in most records, active means well fitted curve in the direction sought with a large enough effect; inconclusive means small, poorly fitted or top-dose-only effect, or another doubt; inactive means no such curve, though single readings can be large; an effect the other way counts as inactive or inconclusive.

SMILES	KB-V1 MDR tox	KB-3-1 cytotox	SW480 rereplic	MCF10A rerep	IL-1B inflam inh
CCOC(=O)c1oc2ccccc2c1NC(=O)COc1ccc(F)cc1	8.2µM*	i	-3%	?	15
N#CC1c2ccccc2C=CN1C(=O)N(c1ccccc1)c1ccccc1 (stereo not drawn)	21µM*	?	?	3.3µM*	-97*
COCC(=O)Nc1nc2ccccc2s1	i	i	1%	-5%	10
CCOc1ccc(N(CC)C(=O)CCNC(=O)Cn2ccc3ccccc3c2=O)cc1	23µM*	i	-1%	0%	5
Cc1ccc(S(=O)(=O)N2[C@H](c3cccc(Cl)c3)CC(=O)[C@@H]3CN(S(=O)(=O)c4ccccc4C)[C@H](c4ccc(Cl)cc4)C[C@@H]32)cc1	i	3.7µM*	.	.	39
CN(CC(=O)Nc1ccccc1Cl)C(=O)COC(=O)c1nc(Cl)c(Cl)c(Cl)c1Cl	i	?	?	5.8µM*	-67*
Cc1cccc(NCc2cccc3ccccc23)n1	i	i	-8%	7%	7
Cc1cccc(N2C(=O)C(Oc3ccc(Cl)cc3Cl)C2C=O)c1C (stereo not drawn)	?	?	?	18µM*	-89*
CCN(CC(=O)Nc1c(F)cccc1F)C(=O)CCSc1ccc(F)cc1	i	i	-9%	-15%	-13
Cc1nc2nc(NCc3ccc(Br)cc3)[nH]n2c(=O)c1Cc1ccccc1	i	i	.	.	.
O=C(Nc1cccc(Cl)c1Cl)c1csc([C@@H]2O[C@H](CO)[C@H](O)[C@H](O)[C@H]2O)n1	?	i	.	.	0
O=C1CCCc2cc(S(=O)(=O)NCC3CCC(C(=O)Nc4ccccc4F)CC3)ccc2N1 (stereo not drawn)	i	i	.	.	.
CCN(CC)C(=O)C1=C(C)N(Cc2ccc(F)cc2)C(=O)C(CC(=O)NCC2CCCCC2)C1 (stereo not drawn)	?	i	.	.	-23
CN1CCN(C2CN(Cc3cn(Cc4ccc(F)cc4)nn3)S(=O)(=O)C2)CC1 (stereo not drawn)	i	i	.	.	-65*
CCCCC1(Cc2cccc([N+](=O)[O-])c2)C(=O)N(c2ccccc2)N(c2ccccc2)C1=O	i	i	?	?	4
CC1(C)CC(N2CCCC2)=CC(=[N+]2CCCC2)C1	i	18µM*	0%	-2%	-8
O=C1c2[nH]nc(-c3ccccc3O)c2C(c2cccc(Br)c2)N1Cc1ccncc1 (stereo not drawn)	?	2.6µM*	.	.	.
Cc1cc(C)c(NC(=O)/C=C\C(=O)O)c([N+](=O)[O-])c1	i	i	0.16µM*	15%	0
O=C1Cc2cc(S(=O)(=O)N3CCN(c4ccc(F)cc4)CC3)ccc2N1	i	i	.	.	.
COc1ccc(CN2CCc3c(c(=O)n4ncc(C(=O)N5CCN(c6ccccc6F)CC5)c4n3C)C2)cc1	i	i	.	.	.
CC(=O)c1sc2c(c1OC(=O)c1ccccc1)c(=O)n(-c1ccccc1)c(=S)n2-c1ccccc1	9.2µM*	8.2µM*	-4%	?	-9
CCc1ccc(NC(=O)CSc2nc(NS(=O)(=O)c3ccccc3)cc(=O)[nH]2)cc1	i	i	2%	14%	-55*
O=C(/C=C/c1ccccc1)N1CCC(N2CCC(C(=O)N3CCOCC3)CC2)CC1	i	i	-81%	-9%	-15
NC(CSC(c1ccccc1)(c1ccccc1)c1ccccc1)C(=O)O (stereo not drawn)	?	3.7µM*	6.5µM*	6.5µM*	10
COc1ccc(C(CNC(=O)c2cc(S(=O)(=O)NCc3ccccc3)ccc2C)N2CCOCC2)cc1 (stereo not drawn)	i	i	-459%	6%	-27
SMILES	KB-V1 MDR tox	KB-3-1 cytotox	SW480 rereplic	MCF10A rerep	IL-1B inflam inh
CC(C(=O)Nc1nc(-c2ccc(F)cc2)cs1)N1C(=O)C2CC=CCC2C1=O (stereo not drawn)	i	i	1%	-2%	-81*
CCOc1ccc(N2C(=O)C3C(c4ccccc4)=NN(c4ccccc4)C3C2=O)cc1 (stereo not drawn)	i	i	-690%	24%	9
CCCN(CC(=O)Nc1ccccc1C)C(=O)c1ccc(N2CCCC(C)C2)c([N+](=O)[O-])c1 (stereo not drawn)	i	i	-134%	?	-71*
CCn1c(-c2ccccc2)c(C(=O)CCl)c2ccccc21	?	i	?	23µM*	-108*
CCOC(=O)c1cnc(Nc2nc3ccccc3o2)nc1CSc1nnc(C)s1	?	i	0.65µM*	?	31
N#Cc1ccc(C(=O)Nc2ccc(Cl)c(-c3nc4cc(Cl)ccc4o3)c2)c(F)c1	i	i	.	.	.
CCCCN=C1NN=C(c2ccc3c(c2)OCCO3)CS1	i	i	?	12%	-63*
CC(C)NC(=O)Cn1c(SCC(=O)N2CCCCCC2)nc2ccccc21	15µM*	i	-6%	-5%	-3
CC1CCCCN1CC(=O)Nc1ccccc1Sc1ccccc1 (stereo not drawn)	?	i	.	?	0
CN(c1cccc(NS(=O)(=O)c2cccs2)c1)S(C)(=O)=O	i	i	3%	-6%	2
O=C1C2CCCN2C(=O)N1CCCCN1CCN(c2cccc(Cl)c2)CC1 (stereo not drawn)	8.2µM*	i	-703%	?	13
CC1=NN(c2ccc(C)cc2)C(=O)/C1=C\C=C\c1ccccc1	?	i	-7%	?	-180*
CC1(C)C(=O)Nc2ccccc2N1C(=O)COC(=O)COc1ccc(C#N)cc1	i	i	-5%	-2%	5
CCc1ccc(NC(=O)CSc2nc(=O)n(Cc3ccncc3)c3c2CCC3)cc1	i	i	.	.	.
COc1cccc(OCCn2cc(C(=O)c3ccco3)c3ccccc32)c1	21µM*	i	-3%	18%	-21
NS(=O)(=O)c1ccc(-n2nncc2-c2ccco2)cc1	i	i	-24%	-36%	14
COc1ccc(O)c(/C=N/NC(=O)c2c(C)nnn2-c2nonc2N)c1	i	i	7.3µM*	1%	38
CC(C)NC(=O)NC(=O)CN1c2cccc3cccc(c23)S1(=O)=O	i	i	0%	-1%	29
NS(=O)(=O)c1ccc(NC(CNS(=O)(=O)c2ccccc2)c2ccccc2)cc1 (stereo not drawn)	i	i	-11%	0%	-3
CCN(CC)C(=O)Cn1cc(C(=O)C(=O)Nc2ccc3c(c2)OCCO3)c2ccccc21	?	?	1%	?	?
CCc1ccc(NC(=O)[C@H](Cc2c[nH]c3ccccc23)NC(=O)[C@@H]2Cc3ccccc3CN2)cc1	?	5.2µM*	16µM*	18µM*	-3
Cc1ccc(Nc2nc(CSc3nnc(-c4ccc(F)cc4)n3C)cs2)cc1	6.5µM*	?	?	13%	0
Cc1ccc(OCC(O)Cn2c(=N)n(Cc3ccccc3)c3ccccc32)cc1 (stereo not drawn)	16µM*	i	?	?	-90*
O=C(Nc1cccn(Cc2c(Cl)cccc2Cl)c1=O)c1ccccc1Cl	5.8µM*	?	1%	16%	?
CCOC1=C2CN(S(=O)(=O)c3ccc(C)cc3)[C@H](c3ccccc3)C[C@@H]2N(S(=O)(=O)c2ccc(C)cc2)[C@H](c2cccs2)C1	i	i	.	.	0
